In PubChem BioAssay:
Active and inactive are the calls of the source.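 How the source made its calls: active means viability loss from added drug above about 55%, and viability with drug at most 40%, in both replicates (limit read from the data, passing the limit was not always enough); inconclusive means both conditions met in only one replicate; inactive means neither replicate meets both conditions.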

assay: reversal of MRP1-mediated doxorubicin resistance, pilot screen, H69AR cells, doxorubicin co-treatment (AID 601); conditions: H69AR cells + 2 uM doxorubicin, CellTiter-Glo, 72 h; at 10 µM; hits give high values

Row | Compound | differential viability (reversal)
1 | COc1ccc(-c2noc(COc3ccc4ccccc4c3Br)n2)cc1OC | 5.36% (inactive)
2 | CC(=O)c1ccc(NC2OC(C)C(O)C(O)C2O)cc1 (stereo not given) | 1.54% (inactive)
3 | CSc1nc(C)cc(OCC(=O)N2CCOCC2)n1 | 2.54% (inactive)
4 | O=C(CCCn1c(=S)[nH]c2ccccc2c1=O)N1CCCCC1 | 6.58% (inactive)
5 | CN(C(=O)c1ccccn1)c1nnc(-c2ccncc2)s1 | 15.6% (inactive)
6 | CC(C)(C)OC(=O)N1CC(O)CC1C(=O)OCC(=O)c1ccc(Cl)cc1 (stereo not given) | -6.24% (inactive)
7 | Cc1csc(SCc2nc3sc4c(c3c(=O)[nH]2)CCC4)n1 | 1.88% (inactive)
8 | CCC(C)NC(=O)CC1Oc2ccc(C)cc2NC1=O (stereo not given) | -2.57% (inactive)
9 | CCSc1nc(C)nc2c1oc1ccccc12 | 10% (inactive)
10 | CC1=C(C)[N+](=O)C2CCCCC2N1[O-] (stereo not given) | 9.79% (inactive)
11 | O=c1[nH]c2c(s1)C(c1ccco1)C1C3CCC(C3)C1S2 (stereo not given) | -10.5% (inactive)
12 | CC1CCCCC1NC(=O)C1CCN(C(=O)NC2CCCCC2)CC1 (stereo not given) | 6.41% (inactive)
13 | COc1cccc(OC)c1C(=O)N1CCN(S(=O)(=O)c2ccc(C)cc2)CC1 | -5.23% (inactive)
14 | Cc1nnc(SCc2cc(=O)[nH]c(N3CCCCC3)n2)s1 | 2.25% (inactive)
15 | CCc1[nH]nc2c1C(c1cccc(OC(=O)N3CCOCC3)c1)C(C#N)=C(N)O2 (stereo not given) | -9.21% (inactive)
16 | CS(=O)(=O)c1ccc2nc(NC(=O)c3cccs3)sc2c1 | -6.37% (inactive)
17 | COc1ccc(C(=O)N2CCN(S(=O)(=O)c3cc(Cl)ccc3OC)CC2)cc1 | 1.29% (inactive)
18 | COC(=O)c1cccc(NC(=O)Cc2coc3cc(OC)ccc23)c1 | 15.6% (inactive)
19 | CCOC(=O)N1CCN(C(=O)CN2C(=O)COc3ccc(C)cc32)CC1 | 1.89% (inactive)
20 | CCNc1nc(N2CCCCC2)nc(-n2nnc(C(=O)OCC)c2C)n1 | 1.31% (inactive)

Row | Compound | differential viability (reversal)
21 | O=c1c2c3nc4ccccc4nc3n(CC3CCCO3)c2ncn1CCc1ccccc1 (stereo not given) | 38.6% (inactive)
22 | COc1ccc(CC(NC(C)=O)C(=O)NC2CCN(C(=O)Nc3ccc(C#N)cc3)CC2)cc1OC (stereo not given) | -3.13% (inactive)
23 | O=S(=O)(c1ccc(Br)s1)N1CCCCC1 | 2.88% (inactive)
24 | C/C(N)=C(/C#N)C(=O)COC(=O)c1cc(C)n(-c2ccc(F)cc2)c1C | -0.13% (inactive)
25 | COc1cccc(Nc2cc(C)nc3ccccc23)c1 | -1.05% (inactive)
26 | O=S(=O)(c1ccc(-c2csc(-c3cccnc3)n2)cc1)N1CCCCC1 | 1.22% (inactive)
27 | O=C(O)CCc1ccc(-c2ccc(Br)cc2)n1CC(=O)O | 2.92% (inactive)
28 | COc1ccc(N(CC(=O)NC2CCCC2)C(=O)Cn2nnc(-c3ccc(C)cc3)n2)cc1 | -4.01% (inactive)
29 | CCOc1cc(C(=O)N(C)c2ccccc2)cc(OCC)c1OCC | -1.49% (inactive)
30 | COc1ccc(C(=O)Nc2ccc(C)cn2)c(OC)c1 | 11.2% (inactive)
31 | CN(C)c1nc(SCCOC(=O)c2ccccc2)nc(N(C)C)n1 | 16.4% (inactive)
32 | NC(=O)C1CCN(CC(=O)N2c3ccccc3CCc3ccccc32)CC1 | 1.55% (inactive)
33 | CCCC(c1nnnn1Cc1ccc(OC)cc1)N1CCN(c2ccccc2OC)CC1 (stereo not given) | -5.73% (inactive)
34 | CCN1C(=O)c2cccc3c(NC(=O)c4ccc5c(c4)OCCO5)ccc1c23 | -20.3% (inactive)
35 | CCN1C(=O)Cc2cc(S(=O)(=O)N3CCOCC3)ccc21 | -2.08% (inactive)
36 | CCOc1ccccc1NC(=O)CN(c1ccc(C)cc1)S(=O)(=O)c1c(C)noc1C | -9.07% (inactive)
37 | O=C(OCCCN1CCCC1)C1(c2ccccc2)CCCC1 | 6.39% (inactive)
38 | COCCn1c(NCc2ccc(C)cc2)nc2c1c(=O)[nH]c(=O)n2C | 7.44% (inactive)
39 | CCCN1C2CCCC1CC(NC(=O)Nc1cccc(C(C)=O)c1)C2 (stereo not given) | -2.24% (inactive)
40 | O=C(COC(=O)c1ccccc1O)Nc1ccc(OC(F)F)cc1 | 2.67% (inactive)
